One assay relates to PPARg DBDmut:RXRa IVT, anti-PPARg (DBD mutation: PPARg1 K132A/R137A, NR concentration 270 nM, RXRa partner concentration 90 nM). The assay is described as follows: PBM binding z-score (relative to random genomic background probes); higher = stronger binding; sequences stand for … in GC…GCGATTGACAGCGTAGAATGAAGG
Put shortly: (§1)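 Binding z-scores take random background probes as their reference. They come from custom Agilent 4×180K protein-binding microarrays incubated 1 h with ligand-free nuclear receptor dimers, with antibodies against each partner (one per run) detecting binding. Scanned fluorescence was regression-normalized.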
In turn, ACTATTAGTTGAGAAGAGGGCAACCGATAGGTTG registered a PBM binding z-score of 1.02.
In the case of CGAACTAGGTCTGAACAGGACAGTGAAGGATGAT, the PBM binding z-score was -0.255.
Sequence CCGAGTAGGTTATGGGGCATTCCGGCAACGGTGA displayed a PBM binding z-score of 0.204.
On the same count and under the same terms, in the case of GCTCGGATGACAAGGTCAGAGCTTTGTCCGTAGA it was -1.27.
The same measure, in the same setting: as for CGAACTAGGTCAAAGGTCAAAGTCGAGCCAACCA, the figure is 5.13; as for GCGACTGGTGCATCAGCAGGTTACCATAACTTAA, -1.07; as for TCTAGTTGGTCACGGAGGTCACACACGACGGGTA, 1.49.
On the same count and under the same terms, as for GTTGCTAGGTCAGGTTGGTCAGCTAACGGGTACG, the figure is 0.283; as for TCGTGTAGATCAGCAGGTTAAGAAAGCTGGCCAA, -0.818; as for GCTGGCAGGCCATTTGGGTCACTCAATGACGGGC, -1.06.
On to TGAATCAGGTTATAAGATCAGGGAACGTTGCAAA, for which the PBM binding z-score turned out to be 1.01.
Still for that read-out and setting: in the case of AGCATGAGGTTATACGTAGATCAGGGAAGAAAGT it was 0.86; in that of CCTAGCAGGCCAATTTGGGTCACTCAAGGCTTGA, -1.03; in that of GATACAGGGTCAAGACCAGAGTACGCGTATTGAT, 1.38.
The same measure, in the same setting: in the case of TCTCGGAGGACACGAAGGACAGAGCTTTCCAGAG it was -0.366.
Take CCGACTGGGCCACGAAAGGTCATTGATTCAGTGA: the PBM binding z-score is -0.928.
ATCGAAAGGTCGAAGGTTAGTATACCCACCCGAA yielded a PBM binding z-score of 1.15.
Same read-out and setting: in the case of TGAATGACGTTATAAGATCAGGGAACGTTGCAAA it was 1.11; in that of AGAATGAGGCTACCAAAGATCAGGGAAACGCTTG, 0.153.
Regarding CAAACTAGGTCAAGGTCATAGTCGGTTTGTGCCA, the PBM binding z-score turned out to be 4.59.
Still for that read-out and setting: in the case of TCACGGAGGACACGAAAGGTCAGAGCTCGACATC it was -0.581.
As to ACTAGCAGGCCAGGTTTGGGTCACTCAAACAAAG, the PBM binding z-score is -0.511.
Still for that read-out and setting: in the case of TAGCCTAGGTCATGGGCCAGTAGACCACGCGAAC it was 0.0866; in that of CCCTACGGGTCACTGACAGGTTATAGCATTTGGA, -0.15.
For GATACAGGGTCAACGCCAGAGTACGCGTATTGAT, the PBM binding z-score came to 0.296.
Consider ACAGACAGGTGACGAAGGTAACTCAGGCTATCAT, for which the PBM binding z-score stood at 0.0336.
Regarding TCAGACAGGTGGAGGTAACTCAGGTACGCAGTCG, the PBM binding z-score amounted to 0.459.
Regarding TCTATTAGTTGATTAGGGCAGCCGAAACAGCGGA, the PBM binding z-score came to 1.45.
On the same count and under the same terms, as for GCTAGCAGGCCATTTGGGACACTCAATGACGGGC, the figure is -0.432; as for TAGCCTAGGTCATGCAGGCCAGTATAGTGTCGGC, 0.61.
As for TCTTGTAGATCAAGCAGGTTAATAAAGCCTGAGT, the PBM binding z-score was -0.163.
Turning to CTCCAAAGGTCGTGCTCAGGTGAGTATACCAAAC, the PBM binding z-score is -0.0777.
Same read-out and setting: as for GCTGCTAGGTCCACTGATGGTCAGCTAAAGCTCG, the figure is -1.19.
ATATGTAGCTTATCGGGTCATTCAGTTTGCGCAT registered a PBM binding z-score of 1.36.
Turning to CCTCGGAGGACAGTAGGTCAGAGCTGTCCGCTTT, the PBM binding z-score is -0.95.
The sequence AGAATGAGGTTATAAAGATCAGGGAATTGCGGTC showed a PBM binding z-score of 0.947.
On the same count and under the same terms, as for GCTTGTAGATTAAGGTTAAGAAAGACTAAGCTAA, the figure is 0.205.
The same measure, in the same setting: as for CGTCAAAGTTCAATGTAACGTAACAGAAAGCAGC, the figure is 1.4; as for TCTATTAGTTGATAAGGGCAACCGAAACAGCGGA, 0.803; as for GCTAGTTGGTCAGTAAAAGGTCACAGACCGGTCG, -0.272.

The next assay deals with PPARg DBDmut IVT, anti-PPARg (DBD mutation: PPARg1 K132A/R137A, NR concentration 270 nM). Described as above. Put shortly: as §1
Take ACTATTAGTTGAGAAGAGGGCAACCGATAGGTTG: the PBM binding z-score was determined as 0.853.
As for CGAACTAGGTCTGAACAGGACAGTGAAGGATGAT, the PBM binding z-score was -0.111.
On the same count and under the same terms, as for CCGAGTAGGTTATGGGGCATTCCGGCAACGGTGA, the figure is -0.0547; as for GCTCGGATGACAAGGTCAGAGCTTTGTCCGTAGA, -1.25; as for CGAACTAGGTCAAAGGTCAAAGTCGAGCCAACCA, 3.23.
The same measure, in the same setting: as for GCGACTGGTGCATCAGCAGGTTACCATAACTTAA, the figure is -0.356; as for TCTAGTTGGTCACGGAGGTCACACACGACGGGTA, 1.18; as for GTTGCTAGGTCAGGTTGGTCAGCTAACGGGTACG, -0.614.
Still for that read-out and setting: as for TCGTGTAGATCAGCAGGTTAAGAAAGCTGGCCAA, the figure is -0.881.
For GCTGGCAGGCCATTTGGGTCACTCAATGACGGGC, the PBM binding z-score was -1.22.
TGAATCAGGTTATAAGATCAGGGAACGTTGCAAA: the PBM binding z-score amounted to 0.775.
Same read-out and setting: in the case of AGCATGAGGTTATACGTAGATCAGGGAAGAAAGT it was 0.438; in that of CCTAGCAGGCCAATTTGGGTCACTCAAGGCTTGA, -1.39; in that of GATACAGGGTCAAGACCAGAGTACGCGTATTGAT, 0.619.
For TCTCGGAGGACACGAAGGACAGAGCTTTCCAGAG, the PBM binding z-score was -1.09.
On the same count and under the same terms, in the case of CCGACTGGGCCACGAAAGGTCATTGATTCAGTGA it was -1.23; in that of ATCGAAAGGTCGAAGGTTAGTATACCCACCCGAA, 0.865.
Still for that read-out and setting: in the case of TGAATGACGTTATAAGATCAGGGAACGTTGCAAA it was 0.502.
With AGAATGAGGCTACCAAAGATCAGGGAAACGCTTG, the PBM binding z-score was -0.213.
On the same count and under the same terms, in the case of CAAACTAGGTCAAGGTCATAGTCGGTTTGTGCCA it was 1.94; in that of TCACGGAGGACACGAAAGGTCAGAGCTCGACATC, -0.261.
The same measure, in the same setting: in the case of ACTAGCAGGCCAGGTTTGGGTCACTCAAACAAAG it was -0.687; in that of TAGCCTAGGTCATGGGCCAGTAGACCACGCGAAC, 0.107; in that of CCCTACGGGTCACTGACAGGTTATAGCATTTGGA, -0.444.
For GATACAGGGTCAACGCCAGAGTACGCGTATTGAT, the PBM binding z-score was 0.699.
Turning to ACAGACAGGTGACGAAGGTAACTCAGGCTATCAT, the PBM binding z-score is -0.57.
Turning to TCAGACAGGTGGAGGTAACTCAGGTACGCAGTCG, the PBM binding z-score is -0.319.
TCTATTAGTTGATTAGGGCAGCCGAAACAGCGGA showed a PBM binding z-score of 0.97.
Still for that read-out and setting: in the case of GCTAGCAGGCCATTTGGGACACTCAATGACGGGC it was -0.76.
The sequence TAGCCTAGGTCATGCAGGCCAGTATAGTGTCGGC had a PBM binding z-score of 0.0782.
TCTTGTAGATCAAGCAGGTTAATAAAGCCTGAGT had a PBM binding z-score of 0.466.
With CTCCAAAGGTCGTGCTCAGGTGAGTATACCAAAC, the PBM binding z-score is -0.509.
The same measure, in the same setting: as for GCTGCTAGGTCCACTGATGGTCAGCTAAAGCTCG, the figure is -1.02.
Same read-out and setting: as for ATATGTAGCTTATCGGGTCATTCAGTTTGCGCAT, the figure is 1.64; as for CCTCGGAGGACAGTAGGTCAGAGCTGTCCGCTTT, -1.78.
The same measure, in the same setting: as for AGAATGAGGTTATAAAGATCAGGGAATTGCGGTC, the figure is 0.696; as for GCTTGTAGATTAAGGTTAAGAAAGACTAAGCTAA, -0.0743; as for CGTCAAAGTTCAATGTAACGTAACAGAAAGCAGC, 0.705.
TCTATTAGTTGATAAGGGCAACCGAAACAGCGGA gave a PBM binding z-score of 1.07.
For GCTAGTTGGTCAGTAAAAGGTCACAGACCGGTCG, the PBM binding z-score amounted to 0.44.

The values are drawn from the supplement of paper PMC6555819.
